From the supplement of paper PMC9694430

Key:
Assay in all cases: thermal shift delta Tm vs DMSO control; higher = stronger stabilization (binding)
Settings in all cases: 12.5 µM; protein concentration 2 µM
LOC_OS02G45750-cb003 = test system: LOC_OS02G45750-cb003
Method in brief: (§1)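 Rice kinase domain constructs were expressed in E. coli, purified, and tested by differential scanning fluorimetry with compound added in DMSO. Each well of a 96-well plate held 19.5 μl of 2 μM kinase in 100 mM potassium phosphate pH 7.5, 150 mM NaCl, 10% glycerol and 5 × SYPRO Orange, and fluorescence was read from 25°C to 95°C at 0.05°C/s. The melting temperature shift is the mean of triplicates, taken against protein with DMSO alone after Boltzmann fitting.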

LOC_OS02G54510-cb004 = test system: LOC_OS02G54510-cb004
Method in brief: as §1

LOC_OS03G04050-cb001 = test system: LOC_OS03G04050-cb001
Method in brief: as §1

LOC_OS03G12390-cb001 = test system: LOC_OS03G12390-cb001
Method in brief: as §1

LOC_OS03G27990-cb004 = test system: LOC_OS03G27990-cb004
Method in brief: as §1

LOC_OS03G50450-cb001 = test system: LOC_OS03G50450-cb001
Method in brief: as §1

LOC_OS03G50810-cb003 = test system: LOC_OS03G50810-cb003
Method in brief: as §1

LOC_OS04G35114-cb001 = test system: LOC_OS04G35114-cb001
Method in brief: as §1

LOC_OS04G38480-cb003 = test system: T1, LOC_OS04G38480-cb003
T1 sequence (whole entry): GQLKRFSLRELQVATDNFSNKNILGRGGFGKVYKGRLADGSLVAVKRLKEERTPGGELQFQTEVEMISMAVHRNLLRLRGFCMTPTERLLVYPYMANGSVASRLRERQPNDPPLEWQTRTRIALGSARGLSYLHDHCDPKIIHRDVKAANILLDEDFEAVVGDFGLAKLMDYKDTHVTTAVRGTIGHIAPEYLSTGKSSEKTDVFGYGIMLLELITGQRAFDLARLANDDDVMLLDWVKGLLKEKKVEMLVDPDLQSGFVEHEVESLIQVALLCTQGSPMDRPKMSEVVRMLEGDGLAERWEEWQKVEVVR
Method in brief: as §1

LOC_OS04G41100-cb001 = test system: T2, LOC_OS04G41100-cb001
T2 sequence (whole entry): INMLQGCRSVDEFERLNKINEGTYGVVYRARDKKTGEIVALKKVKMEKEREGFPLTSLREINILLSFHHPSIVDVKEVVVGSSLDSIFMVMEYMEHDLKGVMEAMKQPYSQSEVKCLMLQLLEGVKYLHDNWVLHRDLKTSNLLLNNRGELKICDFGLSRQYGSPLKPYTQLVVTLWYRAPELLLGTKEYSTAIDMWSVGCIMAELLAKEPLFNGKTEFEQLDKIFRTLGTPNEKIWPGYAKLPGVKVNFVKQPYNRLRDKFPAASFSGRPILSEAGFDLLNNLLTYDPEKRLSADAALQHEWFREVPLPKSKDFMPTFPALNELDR
Method in brief: as §1

LOC_OS04G57630-cb004 = test system: LOC_OS04G57630-cb004
Method in brief: as §1

LOC_OS05G07850-cb002 = test system: LOC_OS05G07850-cb002
Method in brief: as §1

LOC_OS05G16824-cb004 = test system: LOC_OS05G16824-cb004
Method in brief: as §1

LOC_OS05G28520-cb001 = test system: LOC_OS05G28520-cb001
Method in brief: as §1

LOC_OS05G30820-cb001 = test system: LOC_OS05G30820-cb001
Method in brief: as §1

LOC_OS05G43570-cb004 = test system: LOC_OS05G43570-cb004
Method in brief: as §1

LOC_OS06G16330-cb003 = test system: LOC_OS06G16330-cb003
Method in brief: as §1

LOC_OS06G22820-cb001 = test system: T3, LOC_OS06G22820-cb001
T3 sequence (whole entry): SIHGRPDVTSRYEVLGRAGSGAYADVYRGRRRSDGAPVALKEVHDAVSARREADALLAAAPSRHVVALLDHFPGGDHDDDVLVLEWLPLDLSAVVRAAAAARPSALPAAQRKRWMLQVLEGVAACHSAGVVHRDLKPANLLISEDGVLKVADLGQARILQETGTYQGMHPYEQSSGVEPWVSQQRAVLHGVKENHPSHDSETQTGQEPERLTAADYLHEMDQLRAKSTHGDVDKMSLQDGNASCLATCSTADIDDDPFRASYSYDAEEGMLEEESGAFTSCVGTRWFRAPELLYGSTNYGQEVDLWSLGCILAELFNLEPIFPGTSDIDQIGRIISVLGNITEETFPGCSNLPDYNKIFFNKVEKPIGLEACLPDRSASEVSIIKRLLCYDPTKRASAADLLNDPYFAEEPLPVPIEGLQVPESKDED
Method in brief: as §1

LOC_OS07G06570-cb004 = test system: LOC_OS07G06570-cb004
Method in brief: as §1

LOC_OS07G07230-cb001 = test system: LOC_OS07G07230-cb001
Method in brief: as §1

Sequence of LOC_OS06G16330-cb003 (as listed by the source): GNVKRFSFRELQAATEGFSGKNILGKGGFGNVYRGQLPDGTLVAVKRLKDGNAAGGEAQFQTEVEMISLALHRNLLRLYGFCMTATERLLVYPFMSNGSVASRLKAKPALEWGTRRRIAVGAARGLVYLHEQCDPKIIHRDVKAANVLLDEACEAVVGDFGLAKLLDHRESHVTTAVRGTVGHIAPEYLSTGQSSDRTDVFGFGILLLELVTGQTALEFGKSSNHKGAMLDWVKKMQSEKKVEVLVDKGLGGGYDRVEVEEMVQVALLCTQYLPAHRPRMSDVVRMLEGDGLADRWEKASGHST

| SMILES | thermal shift delta Tm (LOC_OS02G45750-cb003) | thermal shift delta Tm (LOC_OS02G54510-cb004) | thermal shift delta Tm (LOC_OS03G04050-cb001) | thermal shift delta Tm (LOC_OS03G12390-cb001) | thermal shift delta Tm (LOC_OS03G27990-cb004) | thermal shift delta Tm (LOC_OS03G50450-cb001) | thermal shift delta Tm (LOC_OS03G50810-cb003) | thermal shift delta Tm (LOC_OS04G35114-cb001) | thermal shift delta Tm (LOC_OS04G38480-cb003) | thermal shift delta Tm (LOC_OS04G41100-cb001) | thermal shift delta Tm (LOC_OS04G57630-cb004) | thermal shift delta Tm (LOC_OS05G07850-cb002) | thermal shift delta Tm (LOC_OS05G16824-cb004) | thermal shift delta Tm (LOC_OS05G28520-cb001) | thermal shift delta Tm (LOC_OS05G30820-cb001) | thermal shift delta Tm (LOC_OS05G43570-cb004) | thermal shift delta Tm (LOC_OS06G16330-cb003) | thermal shift delta Tm (LOC_OS06G22820-cb001) | thermal shift delta Tm (LOC_OS07G06570-cb004) | thermal shift delta Tm (LOC_OS07G07230-cb001) |
| --- | --- | --- | --- | --- | --- | --- | --- | --- | --- | --- | --- | --- | --- | --- | --- | --- | --- | --- | --- | --- |
| C=CC(=O)Nc1cccc(Nc2nc(Nc3ccc(N4CCN(C(C)=O)CC4)cc3OC)ncc2C(F)(F)F)c1 [Rociletinib (CO-1686, AVL-301)] | 1.53 °C | 0.29 °C | 0.43 °C | 11.1 °C | 0.66 °C | 1.7 °C | 2.22 °C | 2.08 °C | 0.94 °C | 0.4 °C | 0.55 °C | 10.2 °C | 4.44 °C | 0.98 °C | 0.73 °C | 0.4 °C | 4.77 °C | 0.68 °C | 1.54 °C | 1.09 °C |
| CN1CC[C@H](c2c(O)cc(O)c3c(=O)cc(-c4ccccc4Cl)oc23)[C@H](O)C1 [Flavopiridol (Alvocidib)] | 1.64 °C | 0.69 °C | 0.2 °C | 1.66 °C | 1.06 °C | 0.4 °C | 0.4 °C | 2.64 °C | 0.88 °C | 0.66 °C | 0.36 °C | 5.16 °C | 2.71 °C | -0.27 °C | 0.85 °C | 0.07 °C | 3.19 °C | 1.43 °C | 0.96 °C | 0 °C |
| O=C1NCCc2[nH]c(-c3ccncc3)cc21 | 0.39 °C | 0.14 °C | 0.37 °C | 3.14 °C | 0.51 °C | 0.87 °C | 0.45 °C | 0.84 °C | 0.45 °C | 1.14 °C | 0.34 °C | 4.2 °C | -2.22 °C | 0.25 °C | 0.53 °C | 0.46 °C | 1.3 °C | 0.55 °C | 0.4 °C | 0.42 °C |
| O=C(NC(NC(=S)Nc1ccc(F)c([N+](=O)[O-])c1)C(Cl)(Cl)Cl)C(c1ccccc1)c1ccccc1 (stereo not given) | 0.8 °C | 1.3 °C | 1.21 °C | 1.23 °C | 0.49 °C | 0.84 °C | 1.45 °C | 1.31 °C | 3.23 °C | 0.88 °C | 1.38 °C | 8.68 °C | 0.69 °C | 1.84 °C | 1.61 °C | 2.15 °C | 0.69 °C | 1.79 °C | 1.83 °C | 0.79 °C |
| O=C(NOCC1CC1)c1ccc(F)c(F)c1Nc1ccc(I)cc1Cl | 0.27 °C | -0.05 °C | 1.06 °C | 0.75 °C | 0.28 °C | 0.46 °C | 0.83 °C | 0.12 °C | 1.28 °C | 0.9 °C | 0.14 °C | 1.54 °C | 2.02 °C | 1.8 °C | 0.63 °C | 1.06 °C | 0.69 °C | 1.27 °C | 1.57 °C | 0.31 °C |
| Cc1cnc(NC(=O)Nc2cc(Br)c(C)cc2OC[C@@H]2CNCCO2)cn1 | 2.48 °C | 0.18 °C | 0.38 °C | 0.98 °C | 0.74 °C | 0.51 °C | 2.11 °C | 1.71 °C | 0.59 °C | 0.37 °C | 0.36 °C | 3.74 °C | 5.41 °C | 0.03 °C | 0.41 °C | 0.24 °C | 0.75 °C | 0.22 °C | 0.46 °C | 0.19 °C |
| O=c1cc(-c2cccc3c2Sc2ccccc2S3)oc(N2CCOCC2)c1 | 0.06 °C | -0.02 °C | 0.45 °C | 0.59 °C | -0.19 °C | -0.07 °C | 0.13 °C | -0.05 °C | 1.71 °C | 0.74 °C | -0.22 °C | 0.85 °C | 0.1 °C | 0.74 °C | 0.44 °C | 0.13 °C | -0.34 °C | 0.79 °C | 0.35 °C | -0.3 °C |
| CC(C)(C)Cn1c(N)nc2ccc(-c3[nH]c(C(C)(C)C)nc3-c3ccc(F)cc3)nc21 | 0.45 °C | 0.25 °C | 0.52 °C | -0.25 °C | 0.28 °C | 0.23 °C | 0.13 °C | 0.02 °C | 0.12 °C | 0.22 °C | -1.17 °C | 1.45 °C | -0.61 °C | 0.04 °C | 0.34 °C | 0.33 °C | 0.24 °C | 0.34 °C | 0.31 °C | 0.21 °C |
| NC(=O)c1cnc(N[C@@H]2CCCC[C@@H]2N)nc1Nc1cccc(-n2nccn2)c1 | 2.02 °C | 2.55 °C | 0.07 °C | 1.42 °C | 1.98 °C | 3.61 °C | 0.99 °C | 1.31 °C | 0.85 °C | 0.63 °C | 0.91 °C | 6.88 °C | 6.77 °C | -0.14 °C | 2.09 °C | 0.39 °C | 5.31 °C | 0.77 °C | 1.27 °C | 0.71 °C |
| N#Cc1c(NC(=O)c2cccc3ccccc23)sc2c1CCCC2 [JNK Inhibitor IX] | 0.59 °C | -0.12 °C | 0.41 °C | -0.14 °C | 0.23 °C | 0.19 °C | 0.38 °C | 0.53 °C | 1.73 °C | 0.46 °C | 0.22 °C | 0.04 °C | -1.1 °C | 0.77 °C | 0.43 °C | 0.27 °C | -0.09 °C | 0.6 °C | 0.83 °C | 0.4 °C |
